{
  "source": "ChEMBL document CHEMBL3988442",
  "about": "“University of Dundee, Small-Polar-MMV Screening Library” (2021)",
  "data": [
    {"molecular_target": "AMP-activated protein kinase, AMPK (Homo sapiens) (UniProt P54646+O43741+P54619+Q9UGJ0+Q9Y478+Q13131+Q9UGI9)", "test": "AMP-dependent Kinase enzyme assay. An in vitro enzyme assay that detects ADP turnover that is directly proportional to AMPK activity. This uses naive AMPK that is activated during the assay with MK-8722", "type": "functional", "set-up": "scale not given: direction of the effect not stated beside the values", "settings": "30 µM", "units": {"Percent Effect": "%"}, "values": [
      {"compound": "Cc1cc(C(=O)NC(C)Cc2ccc(N(C)C)cc2)n(C)n1", "note": "(centres undefined)", "Percent Effect": 11.6},
      {"compound": "CCN(CC)C(CNC(=O)c1ccc(-n2cncn2)cc1)c1ccsc1", "note": "(centres undefined)", "Percent Effect": -4.43},
      {"compound": "COc1ccc(CCNC(=O)c2ccc(=O)n(C)c2)c(Cl)c1", "Percent Effect": 5.99},
      {"compound": "Cc1ccc(CNC(=O)c2ccc(=O)n(C)n2)c(OC2CCCC2)c1", "Percent Effect": 12.3},
      {"compound": "c1csc(-c2noc(C3CNC3)n2)c1", "Percent Effect": 8.02},
      {"compound": "Cc1noc(-c2ccc(N(C)Cc3nccs3)nc2)n1", "Percent Effect": 5.7},
      {"compound": "COCCN1C(=O)[C@H]2CC[C@@H]1CN(S(=O)(=O)c1ccc(C#N)cc1)C2", "Percent Effect": 10.8},
      {"compound": "CC(NC(=O)c1ccc2c(c1)COC2)c1cccc(N2CCOC2=O)c1", "note": "(centres undefined)", "Percent Effect": 5.03},
      {"compound": "COc1cccnc1NC(=O)COC1CCCC1", "Percent Effect": 8.7},
      {"compound": "CSCCC(NC(=O)c1ccco1)C(=O)N(C)Cc1ccsc1", "note": "(centres undefined)", "Percent Effect": -5.54},
      {"compound": "CCc1cccc(C)c1NC(=O)NCCCN(CC)S(C)(=O)=O", "Percent Effect": 22.2},
      {"compound": "Cc1cc(C(=O)NCCC2CCN(C)CC2)ccc1N(C)S(C)(=O)=O", "Percent Effect": 6.31},
      {"compound": "CCCC1COCCN1Cc1ccc(S(=O)(=O)NC)cc1", "note": "(centres undefined)", "Percent Effect": 0.167},
      {"compound": "COc1cc(F)cc2sc(NC(=O)COCC3CCCO3)nc12", "note": "(centres undefined)", "Percent Effect": 1.22},
      {"compound": "COc1c(C)cnc(CN2CCCC(c3noc(C4CC4)n3)C2)c1C", "note": "(centres undefined)", "Percent Effect": -0.157},
      {"compound": "Cc1nc(CCN(C)C(=O)CN2CCCCCC2)no1", "Percent Effect": 1.14},
      {"compound": "COc1cc(-c2cccc3c2OC(CN)C3)cc(OC)c1OC", "note": "(centres undefined)", "Percent Effect": -5.11},
      {"compound": "CCC1COCCN1C(=O)NCc1nccn1CCc1ccccc1", "note": "(centres undefined)", "Percent Effect": -3.33},
      {"compound": "Cc1cc(C)n(C2CN(c3nc(N)nc4c3CCCC4)C2)n1", "Percent Effect": -1.57},
      {"compound": "Cc1n[nH]c(C)c1CCC(=O)N1CCc2c(nc[nH]c2=O)C1", "Percent Effect": -0.287},
      {"compound": "Cn1cc(N2CCN(c3ccc(C#N)cc3F)CC2=O)cn1", "Percent Effect": 0.0438},
      {"compound": "CN(C)c1ccc(C(=O)N(Cc2ccncc2)CC2CCCO2)nn1", "note": "(centres undefined)", "Percent Effect": -3.6},
      {"compound": "CCn1nc(C)cc1C(=O)N1C[C@@H](CN(C)C)[C@@H](CO)C1", "Percent Effect": 0.455},
      {"compound": "CN1C[C@H](c2ccccc2)[C@H]2CN(C(=O)Cc3cccc(O)c3)CC[C@H]21", "Percent Effect": 15.8},
      {"compound": "CC(C(=O)NCc1ccc(F)cc1)N(C)CCN1CCOCC1", "note": "(centres undefined)", "Percent Effect": 2.87},
      {"compound": "Cc1ccc(CN(C)C(=O)CNC(C)(C)c2noc(C(C)(C)C)n2)o1", "Percent Effect": -1.82},
      {"compound": "CCN(Cc1ccc(N(C)C)cc1)S(=O)(=O)c1cc(Br)ccc1OC", "Percent Effect": -8.72},
      {"compound": "Cc1nonc1CNC(=O)C(C)Oc1cccc(F)c1", "note": "(centres undefined)", "Percent Effect": 11.1},
      {"compound": "Nc1nccnc1C(=O)NC1CCCN(Cc2c(F)cccc2F)C1", "note": "(centres undefined)", "Percent Effect": 26.8},
      {"compound": "CCc1c(C)nn2c(O)cc(C3CCN(C(=O)c4ccccn4)C3)nc12", "note": "(centres undefined)", "Percent Effect": 4.34},
      {"compound": "Cc1ccc(S(=O)(=O)N2CCN(Cc3ccncc3)CC2)c(Cl)c1", "Percent Effect": -6.37},
      {"compound": "CCC(NCCn1cc(C)cn1)C(=O)Nc1cc(C)on1", "note": "(centres undefined)", "Percent Effect": -6.29},
      {"compound": "CCCOc1cc(CNC(=O)Nc2ccccn2)ccn1", "Percent Effect": 7.59},
      {"compound": "CN(Cc1ccc(-n2cccn2)cc1)C[C@@H]1CCCN2CCCC[C@H]12", "Percent Effect": 5.54},
      {"compound": "CCn1c(C2CCN(C(=O)c3ccc4cc[nH]c4c3)CC2)n[nH]c1=O", "Percent Effect": -10.8},
      {"compound": "Cc1cc(C(=O)N2CC[C@@]3(O)CCN(C(=O)N4CCCC4)C[C@H]3C2)no1", "Percent Effect": 5.71},
      {"compound": "Fc1cccc(OC2CCN(CCn3cc4ccccc4n3)CC2)c1", "Percent Effect": 7.33},
      {"compound": "OCCc1cc(C2CCCN2c2ncccn2)n[nH]1", "note": "(centres undefined)", "Percent Effect": 11.9},
      {"compound": "CCCC(=O)Nc1cccc(C(=O)N(C)CCCC2CCCO2)c1", "note": "(centres undefined)", "Percent Effect": 7.97}
    ]}
  ]
}
